# Data as given in PubChem BioAssay AID1521 (The Scripps Research Institute Molecular Screening Center, 2009).
# The other results are listed elsewhere or left out. A number with no mark means an inactive call. The source made the active and inactive calls.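 How the source made its calls: active means mean inhibition above the hit cutoff derived in the earlier primary screen (cut at about 25% in these data); inactive means the rest.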
# Assay: viability loss in Ba/F3 EpoR-JAK2V617F cells, confirmation, JAK2V617F inhibitor project, cell-based, luminescence, triplicate (AID 1521);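 further: 0% = DMSO-treated cells and 100% = JAK inhibitor I control wells; higher means lower luminescence from reduced cell ATP and viability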
# Details: CellTiter-Glo luminescence, at 5.6 µM, stronger effect = higher value
row,Compound,inhibition
1,Cc1ccc(NC(=S)N(CCCN2CCC(C)CC2)Cc2ccco2)cc1,52.5% (active)
2,COc1ccc(OC)c(Nc2nc(-c3ccc(O)c(O)c3)cs2)c1,99% (active)
3,O=c1oc2ccccc2cc1-c1cn(-c2ccccc2)c(=S)[nH]1,92.7% (active)
4,Cn1c(CCN2CCCCCC2)nc2cc(NC(=O)Nc3ccccc3)ccc21,-1.25%
5,CCC1CCCCN1CCCNC(=O)c1cc2c(Cl)nc3ccccc3c2s1 (stereo not drawn),12.1%
6,Oc1ccc(/C=N/Nc2ccc(C(F)(F)F)cn2)cc1O,99.2% (active)
7,c1ccc2c(c1)CSc1sccc1C2=C1CCNCC1,57.9% (active)
8,CCCc1nc2ccccc2c(=O)n1/N=C/c1ccc(O)c(O)c1,67.2% (active)
9,Cc1ccc(S(=O)(=O)C2(S(=O)(=O)c3ccc(C)cc3)CCCC2)cc1,62.1% (active)
10,COc1ccc(Cc2nnc(N/N=C/c3ccccc3O)[nH]c2=O)cc1OC,98.9% (active)
11,COc1cc(OC)cc(C(=O)N[C@H](C(=O)Nc2nc3ccccc3[nH]2)C(C)C)c1,99.1% (active)
12,COc1cc(OC)c(C(=O)NC2CCCCCC2)cc1OC,18.7%
13,Cc1cccc(NC(=O)c2ccc([N+](=O)[O-])o2)c1,84.7% (active)
14,N#C/C=C\Oc1ccc(Cl)cc1N,39.2% (active)
15,Cc1ccc(C2=NN(C)c3nc4ccccc4n3C2)cc1,-7.33%
16,COc1ccccc1N1CCN(Cc2ccc(OC)c3ccccc23)CC1,31.5% (active)
17,CN(Cc1ccc2nsnc2c1)Cc1nc(Cc2cccc(F)c2)no1,7.27%
18,COc1ccc(-c2csc(Nc3ccc(O)cc3)n2)cc1,97.2% (active)
19,O=C(CCl)N(Cc1cccc([N+](=O)[O-])c1)c1cccc(Cl)c1,99.7% (active)
20,CSCC(=O)N1CCCC(C(=O)c2cc(F)ccc2F)C1 (stereo not drawn),-9.05%
21,CCn1c(/C=C/c2ccc([N+](=O)[O-])o2)nc2ccccc2c1=O,99.1% (active)
22,CCCn1c(NC(=O)C23CC4CC(CC(O)(C4)C2)C3)nc2ccccc21,-6.61%
23,O=C(CCl)Nc1ccc(Sc2ccc(NC(=O)CCl)cc2)cc1,99.7% (active)
